The text below walks through data of PubChem BioAssay (NCATS).

Records with an inconclusive call do not appear. A call without a number means that no potency is given here. Active and inactive are the calls of the source. The call rests on the fitted dose curve; in most records, active means well fitted curve in the direction sought with a large enough effect; inconclusive means small, poorly fitted or top-dose-only effect, or another doubt; inactive means no such curve, though single readings can be large; an effect the other way counts as inactive or inconclusive.

The target of experiment [1] is Calcium and integrin-binding protein 1 (Homo sapiens) (UniProt Q99828). As to the kind of experiment: Primary qHTS for Identification of Calcium Integrin Binding Protein 1 (CIB1) Competitor (AID 1508620).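 Further: GST tagged CIB1 binding a fluorescein labelled alphaIIb integrin peptide tracer; top concentration of the series differs between compounds.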 In a few lines:
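Fluorescence polarization competition: CIB1-GST (1 uM final) preincubated with compound 15 min at room temperature, then FITC-labeled alphaIIb peptide (100 nM final) added for another 15 min. Polarization read at Ex 480/Em 540.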

A short description of experiment [2]: Primary qHTS for small molecule stabilizers of the endoplasmic reticulum resident proteome: Secreted ER Calcium Modulated Protein (SERCaMP) assay (AID 1508630). In a few lines: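 GLuc-SERCaMP-expressing SH-SY5Y cells, pretreated 16 h with compound, are challenged with thapsigargin to empty ER calcium stores; after 4 h, coelenterazine is added directly to the medium and luminescence is imaged.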

Sequence of Calcium and integrin-binding protein 1 (Homo sapiens) (Q99828 whole entry, looked up): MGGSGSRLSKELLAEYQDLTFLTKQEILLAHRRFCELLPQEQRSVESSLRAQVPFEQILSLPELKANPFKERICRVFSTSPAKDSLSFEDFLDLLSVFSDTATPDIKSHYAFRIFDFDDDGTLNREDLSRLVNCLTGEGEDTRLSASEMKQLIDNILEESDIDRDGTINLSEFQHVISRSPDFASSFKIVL

Turning to `CN(C)Cc1cccc(N=C(c2ccccc2)c2c(O)[nH]c3cc(C(=O)N(C)C)ccc23)c1`, the Potency entry in experiment [1] and in experiment [2] was “inactive” in each case.
Take `Cc1ccc(/C=N/NC(=O)c2ccccc2Oc2ccccc2)o1`: the Potency entry in experiment [1] and in experiment [2] was “inactive” in each case.
On to `O=C(OCC#CCSc1nnc(-c2cccc3ccccc23)o1)c1cc2ccccc2s1`, for which the Potency entry in experiment [1] and in experiment [2] was “inactive” throughout.
For `O=C(N[C@@H](c1ccccc1)[C@@H]1CCCCN1)c1cccc(C(F)(F)F)c1Cl`, the Potency result in experiment [1] and in experiment [2] was “inactive” in each case.
Consider `CON=C(C(=O)N[C@@H]1C(=O)N2C(C(=O)OCOC(=O)C(C)(C)C)=C(C=Cc3scnc3C)CS[C@H]12)c1csc(N)n1`, for which the Potency result in experiment [1] and in experiment [2] was “inactive” in each case.
Consider `CC#CCn1c(N2CCC[C@@H](N)C2)nc2c1c(=O)n(Cc1nc(C)c3ccccc3n1)c(=O)n2C`, for which the Potency result in experiment [1] and in experiment [2] was “inactive” each time.
For the compound `CC[C@@H]1C=C(C)C[C@H](C)C[C@H](OC)[C@H]2O[C@@](O)(C(=O)C(=O)N3CCCC[C@@H]3C(=O)O[C@H](C(C)=C[C@@H]3CC[C@H](Cl)[C@H](OC)C3)[C@H](C)[C@@H](O)CC1=O)[C@H](C)C[C@H]2OC`, the Potency entry in experiment [1] and in experiment [2] was “inactive” throughout.
In the case of `COc1cc(NC(=O)c2ccc(-c3ccc(Cl)cc3)o2)cc(OC)c1`, the Potency entry in experiment [1] and in experiment [2] was “inactive” throughout.
Consider `CC1CCC(C(=O)N(c2cc(C#CC(C)(C)C)sc2C(=O)O)C2CCC(O)CC2)CC1` (centres undefined), for which the Potency entry in experiment [1] and in experiment [2] was “inactive” each time.
With `CC(C)=CC[C@@H](O)C1=CC(=O)c2c(O)ccc(O)c2C1=O`, the Potency result in experiment [1] and in experiment [2] was “inactive” in each case.
On to `CNC(=O)c1ccccc1Sc1ccc2c(C=Cc3ccccn3)n[nH]c2c1`, for which the Potency result in experiment [1] and in experiment [2] was “inactive” in each case.
Regarding `COc1ccc(-c2coc3cc(O)ccc3c2=O)cc1`, the Potency entry in experiment [1] and in experiment [2] was “inactive” throughout.
As for `N[C@H](CSC(c1ccccc1)(c1ccccc1)c1ccccc1)C(=O)O`, the Potency result in experiment [1] and in experiment [2] was “inactive” each time.
On to `N#CC1(c2ccc(NC(=O)c3cccnc3NCc3ccncc3)cc2)CCCC1`, for which the Potency entry in experiment [1] and in experiment [2] was “inactive” throughout.
In the case of `COC(=O)N[C@H](C(=O)N1CCC[C@@H]1c1ncc(-c2ccc(-c3ccc(-c4cnc([C@@H]5CCCN5C(=O)[C@@H](NC(=O)OC)C(C)C)[nH]4)cc3)cc2)[nH]1)C(C)C`, the Potency result in experiment [1] and in experiment [2] was “inactive” each time.
Regarding `CNC1CCC(N(Cc2cccc(-c3ccncc3)c2)C(=O)c2sc3c(F)ccc(F)c3c2Cl)CC1` (centres undefined), the Potency entry in experiment [1] and in experiment [2] was “inactive” throughout.
With `O=C(NCc1ccncc1)C12C[C@H]3C[C@@H](C1)CC(c1ccc(Cl)cc1)(C3)C2`, the Potency result in experiment [1] and in experiment [2] was “inactive” throughout.
Turning to `C[C@]12CC[C@@H]3c4ccc(O)cc4CC[C@H]3[C@H]1C[C@@H](O)[C@H]2O`, the Potency result in experiment [1] and in experiment [2] was “inactive” throughout.
On to `CC(C)C(=O)Oc1ccc(CO)cc1[C@H](CCN(C(C)C)C(C)C)c1ccccc1`, for which the Potency entry in experiment [1] and in experiment [2] was “inactive” in each case.
Turning to `OC[C@H]1O[C@@H](Oc2cc(O)cc(C=Cc3ccc(O)cc3)c2)[C@H](O)[C@@H](O)[C@H]1O`, the Potency entry in experiment [1] and in experiment [2] was “inactive” throughout.
Consider `CC1(C)CCC[C@@]2(C)[C@@H]1CC[C@@]1(C)OC(=O)C[C@H]21`, for which the Potency entry in experiment [1] and in experiment [2] was “inactive” in each case.
With `CC(C)(C(=O)NCC(F)(F)C(F)(F)F)C(=O)N[C@@H]1C(=O)Nc2ccccc2-c2ccccc21`, the Potency entry in experiment [1] and in experiment [2] was “inactive” throughout.
`CO[C@H]1C(=O)[C@]2(C)[C@@H](OC)C[C@H]3OC[C@@]3(OC(C)=O)[C@H]2[C@H](OC(=O)c2ccccc2)[C@]2(O)C[C@H](OC(=O)[C@H](O)[C@@H](NC(=O)OC(C)(C)C)c3ccccc3)C(C)=C1C2(C)C`: the Potency entry in experiment [1] and in experiment [2] was “inactive” each time.
As to `CCOC(=O)O[C@]1(C(=O)OCCl)CC[C@@H]2[C@H]3CCC4=CC(=O)C=C[C@]4(C)[C@@H]3[C@@H](O)C[C@@]21C`, the Potency result in experiment [1] and in experiment [2] was “inactive” each time.
Consider `CN(C)Cc1ccc(-c2nc3cccc4c3n2CCNC4=O)cc1`, for which the Potency result in experiment [1] and in experiment [2] was “inactive” in each case.
On to `NC1=N[C@@]2(c3cc(NC(=O)c4ccc(F)cn4)ccc3F)COC[C@@H]2CS1`, for which the Potency entry in experiment [1] and in experiment [2] was “inactive” in each case.
In the case of `C[C@H](NC(=O)c1sccc1OCc1ccc(Cl)cc1)c1ccccc1`, the Potency entry in experiment [1] and in experiment [2] was “inactive” in each case.
For the compound `c1cc(-c2sc(-c3ccncc3)c(-c3ccncc3)c2-c2ccncc2)ccn1`, the Potency entry in experiment [1] and in experiment [2] was “inactive” throughout.
On to `COc1ccc(-n2c(C)c([N+](=O)[O-])c3ccc(O)cc32)cc1`, for which the Potency result in experiment [1] and in experiment [2] was “inactive” throughout.
`C[C@]12CC[C@@H]3c4ccc(O)cc4C[C@@H](CCCCCCCCCS(=O)CCCC(F)(F)C(F)(F)F)[C@H]3[C@H]1CC[C@H]2O` (some centres undefined): the Potency entry in experiment [1] and in experiment [2] was “inactive” in each case.
On to `Cc1ccccc1C(C(=O)NC1CCCCC1)N(C(=O)Cn1ccnc1C)c1cccc(F)c1` (centres undefined), for which the Potency result in experiment [1] and in experiment [2] was “inactive” each time.
Take `NC[C@@H]1O[C@@H](O[C@H]2[C@@H](O)[C@H](O[C@@H]3[C@@H](O)[C@@H](N)C[C@H](N)[C@H]3O[C@H]3O[C@H](CN)[C@@H](O)[C@@H](O)[C@H]3N)O[C@H]2CO)[C@H](N)[C@@H](O)[C@@H]1O`: the Potency result in experiment [1] and in experiment [2] was “inactive” each time.
